Activity calls are given as the source filed them. Unless noted, no rule for the calls is given here.

Assay [1] relates to Wnt5a (protein binding on small-molecule microarray). The experiment in a line: Wnt5a binders on small-molecule microarray, primary screen, biophysical, 635/667 nm fluorescence (AID 1142).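 Also: fluorescence read at 667 nm with signal to noise per printed feature.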 The note with it: 635 nm fluorescence, higher = more signal.
A short description of assay [2]: cell viability in Huh7 cells, primary screen, cytotoxicity control for HCV replication inhibitor project, CellTiter-Glo luminescence, basal, 48 h (AID 1143).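 Also: Huh7 hepatoma cells carrying a hepatitis C replication reporter with no stimulus; test concentration not given here.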 The note with it: Huh7 HCV replicon, higher = more signal, called active from +8 up or from −8 down. For orientation: In ATP-based viability assays light output follows the ATP content of the culture.
A short description of assay [3]: P. aeruginosa biofilm formation inhibitors, primary screen, PAO1 strain, BacTiter-Glo luminescence, LB-PBS (AID 1144). Conditions: 12 h, higher = more signal.
Assay [4] in a line: CREB reporter modulators without forskolin, primary screen, cell-based, PC12, CRE-LacZ reporter, unstimulated (AID 1145). The note with it: no forskolin, luminescence, 4.5 h, higher = more signal, called active from +8 up or from −8 down.
The nature of assay [5]: CREB reporter modulators under forskolin, primary screen, cell-based, PC12, CRE-LacZ reporter, forskolin-stimulated (AID 1146).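 Also: PC12 cells with 6xCRE LacZ reporter stimulated by forskolin 10 µM; beta-galactosidase reporter signal reflecting CREB driven transcription.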 The note with it: luminescence, 4.5 h, higher = more signal, called active from +8 up or from −8 down.
For assay [6], the target named is Streptavidin (Streptomyces avidinii) (UniProt P22629). The experiment in a line: streptavidin binders on small-molecule microarray, primary screen, artefact control for SMM compound annotation, biophysical, 635/667 nm fluorescence (AID 1147).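 Also: signal reflects streptavidin binding to arrayed compounds as a control protein.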 The note with it: streptavidin binding, higher = more signal.
Assay [7] can be described thus: small-molecule binders of probe aInhba, primary screen, biochemical, small-molecule microarray, 635/667 nm fluorescence (AID 1148).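 Also: score merges 667nm spot fluorescence with signal-to-noise for antibody binding to printed compounds.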 The note with it: higher = more signal.
Assay [8] deals with Torsin-1A (Homo sapiens) (UniProt O14656). The experiment in a line: torsin A binders from cell lysate, primary screen, small-molecule microarray, wild-type, 635/667 nm (AID 1149). The note with it: COS7 hTOR1A-WT lysate, 635 nm fluorescence, higher = more signal.
The target is the same in assay [9]. The experiment in a line: small-molecule binders of mutant TOR1A in lysate, primary screen, cell lysate, small-molecule microarray, COS7 lysate, 635/667 nm fluorescence (AID 1150).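 Also: score pools 667 nm emission and signal to noise measuring lysate protein binding.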 Conditions: COS7 hTOR1A mutant lysate, 635 nm fluorescence, higher = more signal.
The subject of assay [10] is Sonic hedgehog protein (Shh). The experiment in a line: small-molecule binders of Shh protein, primary screen, biochemical, small-molecule microarray, 635/667 nm fluorescence (AID 1151).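 Also: Shh protein binding to compounds spotted on small-molecule microarray slides; score combines spot fluorescence intensity with signal-to-noise across triplicate slides.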 The note with it: small-molecule microarray binding, 635 nm fluorescence; higher = more signal.
Assay [11] in a line: E. coli DRC41 culture turbidity changes, primary screen, E. coli filamentation inducer project, strain DRC41, OD650, 48 h (AID 1152).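 Also: E. coli MC1000 strain DRC41 lacking acrAB efflux pump and sulA.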 The note with it: E. coli DRC41 (acrAB sulA), higher = more signal, called active from +8 up or from −8 down.
Assay [12] can be described thus: small-molecule binders of probe aLefty1, primary screen, biochemical, small-molecule microarray, 635/667 nm fluorescence (AID 1153).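 Also: score merges spot fluorescence with signal-to-noise ratio from the scanned slide images.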 The note with it: higher = more signal.
Assay [13] is described as follows: PSAC antagonists in infected red cells, primary screen, cell-based, P. falciparum Indochina, OD700, 1 h (AID 1154). The note with it: P. falciparum Indochina infected RBC osmotic lysis, higher = more signal, called active from +8 up or from −8 down.
Assay [14] can be described thus: PSAC antagonists in infected red cells, primary screen, cell-based, P. falciparum Indochina, OD700, 2 h (AID 1155).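 Also: lysis reports solute entry through the parasite surface anion channel PSAC; channel blockers reduce lysis of infected cells.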 Conditions: P. falciparum Indochina infected erythrocytes, osmotic lysis OD700; higher = more signal, called active from +8 up or from −8 down.
A short description of assay [15]: osmotic lysis modulators in infected erythrocytes, primary screen, PSAC antagonist project, cell-based, P. falciparum Indochina, OD700, 3 h (AID 1156). Conditions: higher = more signal, called active from +8 up or from −8 down.
Assay [16] can be described thus: PSAC antagonists in infected red cells, primary screen, cell-based, P. falciparum Indochina, OD700, 18 h (AID 1157). Conditions: P. falciparum Indochina infected erythrocytes, osmotic lysis OD700, 18 h; higher = more signal, called active from +8 up or from −8 down.
Assay [17] is described as follows: modulators of S6 phosphorylation in cells, primary screen, cell-based, A549, cytoblot, luminescence, serum-stimulated (AID 1158).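 Also: serum-stimulated A549 lung adenocarcinoma cells; signal is phosphorylated S6 detected by cytoblot immunostaining with HRP secondary.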 Conditions: A549 phospho-S6 cytoblot, 5 h, higher = more signal.
Assay [18] concerns the target NADPH oxidase 2 (Homo sapiens) (UniProt P04839). The experiment in a line: NOX2-dependent H2O2 signal modulators, primary screen, NOX inhibitor project, cell-based, HEK293-NOX2, PMA-stimulated, Amplex Red fluorescence (AID 1159). Also: test concentration not given here. Conditions: 45 min, higher = more signal, called active from +8 up or from −8 down.
Assay [19] has as its target NADPH oxidase 4 (Homo sapiens) (UniProt Q9NPH5). The experiment in a line: NOX4-dependent H2O2 signal modulators, primary screen, NOX inhibitor project, cell-based, HEK293-NOX4, tetracycline-induced, Amplex Red fluorescence (AID 1160). Conditions: 45 min, higher = more signal, called active from +8 up or from −8 down.
Assay [20] concerns the target NADPH oxidase 5 (Homo sapiens) (UniProt Q96PH1). Put plainly: NOX5-dependent H2O2 signal modulators, primary screen, NOX inhibitor project, cell-based, HEK293-NOX5, Amplex Red fluorescence (AID 1161). Conditions: HEK293-NOX5, ionomycin, 45 min, higher = more signal.

Chain of NADPH oxidase 4 (Homo sapiens) (Q9NPH5 whole entry, looked up): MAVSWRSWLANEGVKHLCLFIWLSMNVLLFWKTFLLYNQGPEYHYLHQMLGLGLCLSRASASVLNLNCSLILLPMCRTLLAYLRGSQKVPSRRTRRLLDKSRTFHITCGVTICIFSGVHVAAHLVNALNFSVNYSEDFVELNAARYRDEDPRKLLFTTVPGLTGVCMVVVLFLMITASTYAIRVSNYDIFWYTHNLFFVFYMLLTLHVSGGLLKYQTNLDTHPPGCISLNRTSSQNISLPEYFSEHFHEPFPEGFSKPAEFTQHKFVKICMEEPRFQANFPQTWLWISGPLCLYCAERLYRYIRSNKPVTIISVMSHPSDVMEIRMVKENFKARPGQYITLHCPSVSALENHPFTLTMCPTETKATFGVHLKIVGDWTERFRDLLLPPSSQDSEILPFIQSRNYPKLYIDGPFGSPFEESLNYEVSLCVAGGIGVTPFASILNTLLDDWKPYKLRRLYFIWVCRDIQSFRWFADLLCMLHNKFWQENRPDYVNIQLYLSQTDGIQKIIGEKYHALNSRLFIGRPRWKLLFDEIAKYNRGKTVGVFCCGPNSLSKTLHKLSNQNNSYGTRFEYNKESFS
Chain of Torsin-1A (Homo sapiens) (O14656 whole entry, looked up): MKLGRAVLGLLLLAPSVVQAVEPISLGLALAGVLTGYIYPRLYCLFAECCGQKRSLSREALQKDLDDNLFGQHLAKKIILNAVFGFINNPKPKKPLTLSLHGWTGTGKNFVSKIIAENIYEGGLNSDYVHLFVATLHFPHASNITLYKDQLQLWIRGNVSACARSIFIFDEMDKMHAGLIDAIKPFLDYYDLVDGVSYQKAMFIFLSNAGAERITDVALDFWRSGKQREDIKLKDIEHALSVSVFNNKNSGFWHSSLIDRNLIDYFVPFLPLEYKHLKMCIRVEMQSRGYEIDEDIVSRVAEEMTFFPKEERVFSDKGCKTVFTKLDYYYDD
Chain of NADPH oxidase 2 (Homo sapiens) (P04839 whole entry, looked up): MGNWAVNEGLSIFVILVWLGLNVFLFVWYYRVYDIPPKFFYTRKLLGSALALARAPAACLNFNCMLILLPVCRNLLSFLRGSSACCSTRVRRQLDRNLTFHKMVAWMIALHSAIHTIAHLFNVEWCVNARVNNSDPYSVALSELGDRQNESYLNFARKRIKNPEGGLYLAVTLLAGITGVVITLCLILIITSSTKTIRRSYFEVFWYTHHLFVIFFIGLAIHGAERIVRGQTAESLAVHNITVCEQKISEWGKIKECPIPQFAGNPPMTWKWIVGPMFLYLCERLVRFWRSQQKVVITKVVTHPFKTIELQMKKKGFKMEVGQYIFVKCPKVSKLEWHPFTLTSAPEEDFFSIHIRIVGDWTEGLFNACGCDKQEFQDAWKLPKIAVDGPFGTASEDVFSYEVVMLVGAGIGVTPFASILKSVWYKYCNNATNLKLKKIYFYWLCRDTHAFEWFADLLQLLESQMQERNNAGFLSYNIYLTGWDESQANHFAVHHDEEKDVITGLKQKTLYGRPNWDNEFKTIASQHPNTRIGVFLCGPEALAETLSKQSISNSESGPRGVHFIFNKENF
Chain of NADPH oxidase 5 (Homo sapiens) (Q96PH1 whole entry, looked up): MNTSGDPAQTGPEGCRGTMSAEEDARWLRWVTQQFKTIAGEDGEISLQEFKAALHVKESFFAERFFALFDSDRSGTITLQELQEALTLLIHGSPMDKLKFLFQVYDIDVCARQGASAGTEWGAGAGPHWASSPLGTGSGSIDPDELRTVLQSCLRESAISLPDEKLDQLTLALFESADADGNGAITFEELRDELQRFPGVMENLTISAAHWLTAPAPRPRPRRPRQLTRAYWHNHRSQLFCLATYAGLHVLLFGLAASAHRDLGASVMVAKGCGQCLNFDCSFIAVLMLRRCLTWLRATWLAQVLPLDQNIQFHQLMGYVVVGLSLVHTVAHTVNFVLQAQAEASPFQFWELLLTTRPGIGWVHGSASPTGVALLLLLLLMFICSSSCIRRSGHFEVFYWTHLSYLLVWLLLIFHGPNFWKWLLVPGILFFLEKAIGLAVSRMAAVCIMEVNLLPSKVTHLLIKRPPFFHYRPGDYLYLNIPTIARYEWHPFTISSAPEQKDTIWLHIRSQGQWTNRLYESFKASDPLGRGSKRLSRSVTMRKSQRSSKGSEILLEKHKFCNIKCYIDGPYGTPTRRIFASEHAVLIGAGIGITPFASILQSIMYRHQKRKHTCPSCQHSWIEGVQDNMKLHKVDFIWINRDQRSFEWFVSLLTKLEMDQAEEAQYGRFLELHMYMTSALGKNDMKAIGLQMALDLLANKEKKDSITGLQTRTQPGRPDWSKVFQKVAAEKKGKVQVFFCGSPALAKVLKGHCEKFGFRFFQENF
Chain of Streptavidin (Streptomyces avidinii) (P22629 whole entry, looked up): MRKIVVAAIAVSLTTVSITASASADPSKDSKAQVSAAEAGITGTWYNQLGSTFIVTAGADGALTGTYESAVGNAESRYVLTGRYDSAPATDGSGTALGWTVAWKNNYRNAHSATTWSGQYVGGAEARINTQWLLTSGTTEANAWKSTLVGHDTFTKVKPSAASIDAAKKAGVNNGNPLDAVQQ

`C=CCC(OC(C)=O)[C@@H]1[C@@H](N(Cc2cc3ccccc3o2)C(=O)c2cccc3ccccc23)c2cc(OCCCO)ccc2N1C(=O)c1ccc2ccccc2n1` (stereo not given in full): the composite z-score in assay [1] was 0.0394; in assay [6], 0.0002; in [7], -0.0131; in the assay with Torsin-1A (Homo sapiens) [8], 0.866; with Torsin-1A (Homo sapiens) [9], -0.661; in assay [10] it was 0.151. This compound came in with a composite z-score in assay [12] of -0.239. Also, the z-score in [2] is -1.35 (inactive); in [3], -0.399 (inactive); in assay [4], 2.6 (inactive); in [5], -0.273 (inactive); in [11], 0.595 (inactive); in assay [13], 1.53 (inactive). Further, the z-score in [14] is 0.26 (inactive); in assay [15], 0.266 (inactive); in assay [16] it was 0.506 (inactive); in assay [17], 0.231; in assay [18] it was 0.889 (inactive); in [19] it was -0.605 (inactive). In addition, the z-score in assay [20] is -1.64.

For the compound `Cc1ccc(F)cc1S(=O)(=O)N[C@H]1CCN(Cc2ccc(OC(C)C)cc2)C1`, the composite z-score in [1] is -0.223; in assay [6], -0.48; in assay [7], -0.0963; with Torsin-1A (Homo sapiens) [8], 0.149; in the assay with Torsin-1A (Homo sapiens) [9], -0.0115; in [10], 1.75. In [12], this compound returned a composite z-score of -0.241. In addition, the z-score in [2] was -3.11 (inactive); in assay [3], 0.434 (inactive); in assay [4] it was 1.4 (inactive); in assay [5], -0.592 (inactive); in [11] it was -4.19 (inactive); in assay [13], 2.31 (inactive). The z-score is 0.709 (inactive) in [14]; 0.183 (inactive) in assay [15]; 0.526 (inactive) in assay [16]; -0.227 in assay [17]; -1.11 (inactive) in assay [18]; -0.777 (inactive) in assay [19]. Also, the z-score in assay [20] is -2.37.

As to `O=C(NCc1ccc(F)cc1)[C@H]1C[C@H]2C(=O)N3CCC[C@H]3C(=O)N2[C@H]1c1ccc(O)cc1`, the composite z-score in assay [1] is -0.216; in [6] it was -1.32; in assay [7], -0.443; with Torsin-1A (Homo sapiens) [8] it was 0.264; with Torsin-1A (Homo sapiens) [9], 0.202; in [10], 0.546. The compound also had a composite z-score in [12] of -0.491. For the same compound, the z-score in [2] is -2.87 (inactive); in [3], 0.893 (inactive); in [4] it was 1.24 (inactive); in [5], -0.677 (inactive); in [11], 1.84 (inactive); in [13] it was 1.25 (inactive). The z-score in assay [14] is -0.989 (inactive); in [15], -3.27 (inactive); in assay [16] it was -1.66 (inactive); in [17], 0.505; in assay [18], -1.35 (inactive); in assay [19] it was -0.184 (inactive). In [20], this compound displayed a z-score of 0.601.

As for `C=CCN1C(=O)[C@@]2(O[C@@H](CCn3cc([C@H](O)c4ccccc4)nn3)[C@H]([Si](C)(C)c3ccc(OC)cc3)[C@H]2C)c2cc(N3C(=O)c4cccc5cccc3c45)ccc21`, the composite z-score was -0.654 in assay [1]; -0.253 in [6]; -0.128 in assay [7]; -0.488 with Torsin-1A (Homo sapiens) [8]; -0.462 in the assay with Torsin-1A (Homo sapiens) [9]; -0.339 in assay [10]. The same compound gave a composite z-score in assay [12] of -0.101. The z-score in assay [2] is -3.71 (inactive); in [3], -0.119 (inactive); in assay [4] it was 9.39 (active); in [5], -0.592 (inactive); in assay [11] it was -0.851 (inactive); in assay [13], 4.77 (inactive). Moreover, the z-score in assay [14] was 1.81 (inactive); in assay [15], 0.519 (inactive); in assay [16] it was 1.31 (inactive); in assay [17], 0.075; in assay [18], 0.962 (inactive); in assay [19], 1.57 (inactive). The same compound registered a z-score in assay [20] of 2.52.

The record behind these values is PubChem BioAssay.
